Experimental data published in PubChem BioAssay AID651965 (National Center for Advancing Translational Sciences (NCATS), 2013).
Among all 340,000 compounds or so, about 6,400 (1.9%) were called active. About 4% were inconclusive and are not listed. Calls follow the shape of the dose curve; as a rule, active = well fitted falling curve with a large enough effect; inconclusive = small, poorly fitted or top-dose-only effect; inactive = no such curve, though single readings can be large or run the other way. The full list was thinned out, with actives kept by preference.

The molecules below were run against ATP-dependent Clp protease proteolytic subunit (Bacillus subtilis (strain 168)) (UniProt P80244) (assay: qHTS Assay for Activators of ClpP). Settings: purified B. subtilis ClpP, FRET peptide cleavage, 20 min; series mostly up to 57.5 µM; activity change, negative = active: at the top concentration.
Chain of ATP-dependent Clp protease proteolytic subunit (Bacillus subtilis (strain 168)) (P80244 whole entry, looked up): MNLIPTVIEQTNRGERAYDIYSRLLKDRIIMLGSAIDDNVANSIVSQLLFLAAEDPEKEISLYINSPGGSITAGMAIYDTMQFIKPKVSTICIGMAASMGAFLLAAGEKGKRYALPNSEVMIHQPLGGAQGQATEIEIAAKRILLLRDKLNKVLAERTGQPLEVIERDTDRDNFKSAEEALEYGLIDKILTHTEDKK
In short: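 ClpP 10 microg/mL final, pH 8 Tris/KCl buffer with BSA, glycerol, Tween-20; compound pinned in; FRET-FV substrate; RT 20 min; Ex320/Em430; ΔFRET vs ADEP 5.8 microM, DMSO, no enzyme.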
Also: the source files actives as falling curves though it sought activators and does not explain the sign; nearly all actives have a fitted effect of over 65% in size.
Potency is read from the fitted curve at half-maximal effect.

Activity change, negative = active, inactive:
CN(C)c1ccc(C=Nc2ccc(/C=C/c3ccnc4ccccc34)cc2)cc1 -3.23%
CCOC(=O)c1[nH]c2ccc(C)cc2c1N=C(C)N(C)C -18.6%
CCOC(=O)C1CCCN(C(=O)c2ccc(N(C)C)cc2)CC1 (stereo not given) 0.928%
Cc1ccc2[nH]c(=O)c(CN(CCCN(C)C)C(=O)Nc3cccc(Cl)c3)cc2c1 -15.6%
O=C(Nc1ccc(F)cc1)C(CCc1ccccc1)N1CCN(CC(=O)N2CCCC2)CC1 (stereo not given) 1.39%
CC1CCCC(C)N1C(=O)COC(=O)c1ccccc1C(=O)c1ccccc1 (stereo not given) -4.22%
CCC1OC(C2CC2)CC2=C1C(=O)OC(C)(C)O2 (stereo not given) 1.84%
COC(=O)[C@]12CCCCC=C1N(Cc1ccc3c(c1)OCO3)C(=O)[C@H](CC(=O)NCc1cccs1)C2 -1.48%
CC(C)Oc1ccc(CN2CCC2(C)C(=O)NCc2ccc(C(F)(F)F)cc2)cc1 (stereo not given) 3.39%
CCCCc1ccc(S(=O)(=O)NC(=O)C2(C)CCN2C(=O)c2ccccc2)cc1 (stereo not given) -2.77%
COc1cc(Cl)c(C)cc1NC(=O)[C@@H]1CCCN1C(=O)c1cccs1 -2.96%
O=C(Nc1cccc(-c2nnc(-c3ccccc3)o2)c1)C1CCCO1 (stereo not given) -11.2%
CC1(C(=O)Nc2ccc3c(c2)OCCO3)CN(S(C)(=O)=O)CC(=O)N1Cc1cccc(F)c1 (stereo not given) -3.71%
Cc1ccc(NC(=O)CN(C)C(=O)COC(=O)c2nccnc2N)cc1 4.55%
CCOc1ccc(S(=O)(=O)NCCC(=O)NCC2CCCO2)cc1 (stereo not given) -0.322%
O=C(NNc1ncnc2c1cnn2-c1ccccc1)c1ccco1 -1.68%
COCCNc1nc(NCc2ccc(NC(C)=O)cc2)c2sccc2n1 -15.9%
O=C(Nc1cccc(OCC(=O)N2CCOCC2)c1)C1CCCCC1 -2.02%
CCCNC(=O)c1cc2c(c(-c3cccc(-c4ccc(C#N)cc4)c3)n1)[C@@H](CCO)N(C(=O)CC)C2 -7%
COc1ccc(-c2cc(NC=O)c3ncc(-c4ccccc4)n3c2)cc1OC -27.2%

Potency, active:
O=C1c2cccc(OCC(=O)N3N=C(c4cccs4)CC3c3ccc(F)cc3)c2CCN1Cc1ccccc1 (stereo not given) 15.8 µM
COc1ccccc1/C=C/C1=NC(=C\N(C)C)/C(=O)O1 25.1 µM
Cc1nc(NCc2ccccc2)c(C(N)=O)c2c1COC(C)(C)C2 22.4 µM
Cc1cc(NC(=O)Cn2nc(C(F)(F)F)c3c2CCCC3)no1 28.2 µM

Potency, inactive:
COc1ccc(CCCNC(=O)C2Cc3c(-c4cccc(C(N)=O)c4)ccnc3O2)cc1 (stereo not given)
